High-throughput results from PubChem.
A selection: hits, their analogues and other compounds. The true share with any hit is near 9.3%.
SMN2 splice up: SMN2 splice variant enhancement; Potency, µM (titrated, usually from 46.1 µM), inactives show at the highest dose activity change, positive = activation, usual class: activators; HEK293 SMN2-luciferase splicing reporter, luminescence, 30-36 h; 210,000 compounds, 2.8% hits; also: % of control where 0% means no effect; nearly all actives have a fitted effect of over 55% in size
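HEK293 cells carry an SMN2 […]–luciferase reporter in which exon 7 inclusion puts luciferase in frame. Cells were plated 10-12 h before compound addition, then incubated 30-36 h at 37C. ONE-Glo luminescence was read; sodium butyrate at 4.5 mM final served as control.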
Rab9 promoter act: activators of Rab9 promoter; Huh7 Rab9 promoter-luciferase reporter, luminescence, 24 h; Potency, µM (top dose mostly 9.22 µM), inactives show at the top dose activation, negative = inhibition, actives largely listed as activators; 320,000 compounds, 2.8% hits; AID 485297; also: % of control where 0% means no effect; nearly all actives have a fitted effect of over 60% in size
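Luminescence read-out: Huh7 cells stably expressing Rab9-luciferase, treated 24 h with compound at 37 °C, then lysed with luciferase reagent for 10 min at ambient before reading.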
ELG1 repair inh: blocks ELG1-dependent DNA repair in HEK293T cells; HEK293T ELG1-luciferase reporter, luminescence, 16 h; DNA damage induced by 5-fluorouridine; 330,000 compounds, 2.3% hits; Potency, µM (titrated, usually from 46.1 µM), inactives show top-dose activity change, negative = inhibition, most hits filed as inhibitors; also: % is scaled to controls: 0 for no effect and ±100 for the full control effect; nearly all actives have a fitted effect of over 55% in size
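5-Fluorouridine DNA damage + compound/DMSO, 2,000 cells/well, 16 h, 37 °C/5% CO2. ONE-Glo, 30 min RT, luminescence. Readout = decrease in reporter signal.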
FLuc modulator: firefly luciferase modulation, counter-screen for miR-21 project | Potency, µM (doses to about 57.5 µM), without a hit: top-dose activity change, negative = inhibition, most hits filed as inhibitors | AID 588342 | 360,000 compounds, 6.9% hits | purified FLuc, Km substrates, luminescence inhibition | P08659;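 also: plate controls were vehicle for no effect and reference inhibitor for full effect; nearly all actives have a fitted effect of over 55% in size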
Target sequence (P08659 whole entry, looked up): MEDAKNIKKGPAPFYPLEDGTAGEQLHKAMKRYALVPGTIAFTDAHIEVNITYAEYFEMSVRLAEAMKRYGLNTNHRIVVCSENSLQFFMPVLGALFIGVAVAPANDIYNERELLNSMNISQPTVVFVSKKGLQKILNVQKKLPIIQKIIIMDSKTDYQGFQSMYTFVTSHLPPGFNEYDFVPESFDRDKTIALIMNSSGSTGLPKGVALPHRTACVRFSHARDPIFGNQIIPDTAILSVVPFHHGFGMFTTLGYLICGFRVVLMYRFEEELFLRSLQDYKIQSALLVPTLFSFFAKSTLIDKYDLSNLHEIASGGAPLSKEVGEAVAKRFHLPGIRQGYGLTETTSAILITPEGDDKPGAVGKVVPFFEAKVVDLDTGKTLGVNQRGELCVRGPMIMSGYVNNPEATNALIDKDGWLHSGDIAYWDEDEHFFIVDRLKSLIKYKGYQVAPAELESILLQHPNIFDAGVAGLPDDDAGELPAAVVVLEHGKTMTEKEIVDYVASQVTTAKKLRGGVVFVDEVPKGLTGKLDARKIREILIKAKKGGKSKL
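Biochemical qHTS of compounds, final roughly 60 µM downward over six points, against 10 nM purified firefly luciferase using Km concentrations of substrates (10 uM D-luciferin, 10 uM ATP) in Tris acetate pH 7.5 buffer; luminescence output.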
NPC1 prom act: NPC1 promoter activation | Huh7 NPC1 promoter luciferase reporter, 24 h | Potency, µM (titrated, usually from 9.22 µM), inactives show at the top dose activation, hits mostly activators | 320,000 compounds, 2.4% hits | AID 485313; also: % of control where 0% means no effect; nearly all actives have a fitted effect of over 60% in size
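Luminescence from an NPC1 promoter-driven luciferase reporter in stably transfected Huh7 cells was measured after 24 h compound treatment at 37 °C, followed by 10 min ambient incubation with luciferase detection reagent.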
ELG1 genotoxic: induces genotoxicity in HEK293T cells with luciferase-tagged ELG1; HEK293T ELG1-luciferase reporter, luminescence, 16 h; Potency, µM (top dose mostly 46 µM), for the others: at the highest dose activity change, positive = activation, actives largely listed as activators; 330,000 compounds, 1.3% hits; AID 504466; also: % of control where 0% means no effect; nearly all actives have a fitted effect of over 60% in size
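Screening used a luciferase reporter fused to human ELG1 in HEK293T cells. Luminescence was read on a CCD plate imager after 16 hr exposure and 30 min ONE-Glo incubation.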
An asterisk follows results filed as active; ? = inconclusive; · = no result given; [ ] = remark or other dose. Calls follow the shape of the dose curve; as a rule, active = well fitted curve in the direction sought with a large enough effect; inconclusive = small, poorly fitted or top-dose-only effect, or another doubt; inactive = no such curve, though single readings can be large; an effect the other way counts as inactive or inconclusive. Potency is read from the fitted curve at half-maximal effect.

SMILES	SMN2 splice up	Rab9 promoter act	ELG1 repair inh	FLuc modulator	NPC1 prom act	ELG1 genotoxic
Cc1ccc(C)c(S(=O)(=O)N2CCN(C(=O)c3ccc(N4CCCC4)c([N+](=O)[O-])c3)CC2)c1	·	0.5%	20.6µM*	-0.8%	-3.8%	-10.7%
O=C(Nc1cccc(C(=O)N2CCCCC2)c1)c1nsc2ccccc12	·	·	·	5.36µM*	·	·
O=C(COC(=O)c1ccccc1NC(=O)C1CC1)c1ccc2c(c1)OCCO2	1.0%	?	-3.5%	1.69µM*	22.1%	-1.2%
COc1ccc(NC(=O)Nc2cccnc2)c(OC)c1	7.2%	-2.0%	7.5%	-10.2%	0.9%	2.8%
O=C(Nc1c(-c2ccccc2)nc2ccccn12)c1cccs1	-11.8%	1.6%	1.7%	-4.3%	-0.8%	4.0%
O=C(CCc1ccccc1)Nc1ccnn1C1CCN(Cc2ncc[nH]2)CC1	·	-0.9%	?	2.5%	-7.0%	3.5%
COc1cc(-c2cc(C(=O)NCCc3ccc(S(N)(=O)=O)cc3)c3ccccc3n2)cc(OC)c1OC	·	-4.5%	4.11µM*	-14.9%	1.5%	-2.6%
CCN(C(=O)COc1ncnc2sccc12)c1ccccc1	3.2%	2.7%	19.4%	-2.5%	7.6%	3.3%
O=C(CSc1ncccc1-c1nc2ccccc2[nH]1)NC1CC1	17.0%	-10.7%	27.5%	?	-0.4%	2.9%
COc1cccc(-c2nc(-c3ccncc3)no2)c1	·	1.41µM*	?	5.36µM*	2.82µM*	?
Cc1cccc(OCC(=O)NCC(=O)N/N=C/c2cc(Br)cc(Br)c2O)c1	·	-6.2%	?	-4.2%	0.0%	?
CCOC(=O)N1CCN(S(=O)(=O)c2ccc3c(c2)SCC(=O)N3)CC1	-40.4%	-0.4%	20.6µM*	-1.2%	-2.5%	-8.7%
NS(=O)(=O)c1ccc(CCNC(=O)c2cc(-c3cccs3)nc3ccccc23)cc1	-4.3%	-5.7%	?	-17.8%	-3.5%	-12.4%
Cc1ccccc1N1CCN(C(=O)NCc2cccc(Cl)c2)CC1	·	0.3%	-2.2%	-9.1%	-3.0%	-7.8%
COc1ccc(C(=O)/C=C/Nc2ccc(C)cn2)cc1OC	11.2µM*	1.58µM*	?	8.49µM*	2.24µM*	?
O=C(/C=C/c1ccccc1[N+](=O)[O-])Nc1cccc(S(=O)(=O)NC2=NCCCCC2)c1	·	·	?	·	·	0.1%
COc1cccc(C(=O)NCC(=O)NCc2cc(=O)n(C)c(=O)n2C)c1OC	·	-4.1%	?	8.9%	-4.4%	8.1%
O=C(COc1ccc(C(=O)c2ccc(F)cc2)cc1)Nc1cccc(S(=O)(=O)N2CCOCC2)c1	·	·	23.1µM*	·	·	-7.7%
O=C1OCCC1Sc1nnc(-c2cccnc2)n1-c1ccccc1F (stereo unspecified)	0.4%	0.7%	18.9%	1.9%	-1.2%	2.2%
CN1C(=O)c2ccccc2Sc2ccc(NC(=O)COc3ccccc3)cc21	·	·	·	5.7%	·	·
O=C1CSC(c2c(F)cccc2Cl)N1c1cccc(F)c1 (stereo unspecified)	-0.2%	-1.1%	-0.7%	1.1%	-4.5%	-4.3%
Cc1ccccc1-n1nc2c(c1NC(=O)C1CCCC1)CS(=O)(=O)C2	·	0.4%	13.2%	-1.3%	-2.6%	-0.4%
O=C(CNC(=O)c1cccs1)c1ccc([N+](=O)[O-])cc1	?	2.82µM*	?	23.9µM*	?	?
O=C(Nc1ccc(N2CCN(C(=O)c3ccccc3F)CC2)cc1)c1cncc(Br)c1	·	0.4%	3.66µM*	2.8%	2.2%	-24.4%
COC(=O)c1cc(CSc2nc3ccccc3[nH]2)oc1C	-44.9%	?	?	7.57µM*	?	9.2µM*
O=C(Nc1ccc(N2CCOCC2)c(Cl)c1)C1CCCCC1	-12.3%	12.7%	20.6µM*	?	18.3%	?
CCOc1ccc(-c2cc(NC(=O)c3c(F)cccc3F)c(C(=O)OC)s2)cc1	13.9%	·	·	-1.5%	·	·
CN(C)S(=O)(=O)c1ccc(NC(=S)NC(=O)C2CCC2)cc1	·	-3.6%	-7.3%	1.6%	-3.6%	0.5%
CCOc1cc(C(=O)N(CC)CC(=O)Nc2c(F)cccc2F)ccc1OCC(=O)N1CCOCC1	·	3.0%	?	8.1%	-2.1%	0.3%
CC(=O)N(C1=C(N)C(=O)c2ccccc2C1=O)c1ccccc1	·	-2.7%[1.84 µM]	18.3µM*	1.8%	-35.1%	-18.8%
